Experiments:
[1] = system: U-2932; experiment: growth inhibition by drug alone (1 - RLU/untreated control) (fraction); higher = stronger inhibition; details: 177Lu-lilotomab satetraxetan 0 ug/ml
Procedure, shortened: (§1)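 Compound doses on the pre-printed Selleck Cambridge Cancer Compound library plates were 10/100 nM for RIVA cells and 10/1,000 nM for U-2932 cells, seeded at 3,000 cells/well. Before seeding, cells were washed after 18 h with or without a radiolabelled anti-CD37 antibody conjugate (~600 MBq/mg; 0.5 µg/ml RIVA, 1 µg/ml U-2932). Growth inhibition was derived from RealTime-Glo luminescence relative to untreated no-drug control wells. Readings were taken daily starting on day 3, each after 1 h at 37°C, and each well's RLU was divided by the mean of 48 such wells per plate and subtracted from 1.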

[2] = system: RIVA; experiment: as above; details: 177Lu-lilotomab satetraxetan 0 ug/ml
Procedure, shortened: as §1

[3] = system: U-2932; experiment: growth inhibition by drug plus 177Lu-lilotomab satetraxetan (1 - RLU/untreated control) (fraction); higher = stronger inhibition; details: 177Lu-lilotomab satetraxetan 1 ug/ml
Procedure, shortened: as §1

[4] = system: RIVA; experiment: as above; details: 177Lu-lilotomab satetraxetan 0.5 ug/ml
Procedure, shortened: as §1

| Compound | growth inhibition by drug alone ([1]; 10 nM, time (day): 3) | growth inhibition by drug alone ([1]; 10 nM, time (day): 4) | growth inhibition by drug alone ([1]; 10 nM, time (day): 5) | growth inhibition by drug alone ([1]; 10 nM, time (day): 6) | growth inhibition by drug alone ([1]; 1000 nM, time (day): 3) | growth inhibition by drug alone ([1]; 1000 nM, time (day): 4) | growth inhibition by drug alone ([1]; 1000 nM, time (day): 5) | growth inhibition by drug alone ([1]; 1000 nM, time (day): 6) | growth inhibition by drug alone ([2]; 10 nM, time (day): 3) | growth inhibition by drug alone ([2]; 10 nM, time (day): 4) | growth inhibition by drug alone ([2]; 10 nM, time (day): 5) | growth inhibition by drug alone ([2]; 10 nM, time (day): 6) | growth inhibition by drug alone ([2]; 100 nM, time (day): 3) | growth inhibition by drug alone ([2]; 100 nM, time (day): 4) | growth inhibition by drug alone ([2]; 100 nM, time (day): 5) | growth inhibition by drug alone ([2]; 100 nM, time (day): 6) | growth inhibition by drug plus 177Lu-lilotomab satetraxetan ([3]; 10 nM, time (day): 3) | growth inhibition by drug plus 177Lu-lilotomab satetraxetan ([3]; 10 nM, time (day): 4) | growth inhibition by drug plus 177Lu-lilotomab satetraxetan ([3]; 10 nM, time (day): 5) | growth inhibition by drug plus 177Lu-lilotomab satetraxetan ([3]; 10 nM, time (day): 6) | growth inhibition by drug plus 177Lu-lilotomab satetraxetan ([3]; 1000 nM, time (day): 3) | growth inhibition by drug plus 177Lu-lilotomab satetraxetan ([3]; 1000 nM, time (day): 4) | growth inhibition by drug plus 177Lu-lilotomab satetraxetan ([3]; 1000 nM, time (day): 5) | growth inhibition by drug plus 177Lu-lilotomab satetraxetan ([3]; 1000 nM, time (day): 6) | growth inhibition by drug plus 177Lu-lilotomab satetraxetan ([4]; 10 nM, time (day): 3) | growth inhibition by drug plus 177Lu-lilotomab satetraxetan ([4]; 10 nM, time (day): 4) | growth inhibition by drug plus 177Lu-lilotomab satetraxetan ([4]; 10 nM, time (day): 5) | growth inhibition by drug plus 177Lu-lilotomab satetraxetan ([4]; 10 nM, time (day): 6) | growth inhibition by drug plus 177Lu-lilotomab satetraxetan ([4]; 100 nM, time (day): 3) | growth inhibition by drug plus 177Lu-lilotomab satetraxetan ([4]; 100 nM, time (day): 4) | growth inhibition by drug plus 177Lu-lilotomab satetraxetan ([4]; 100 nM, time (day): 5) | growth inhibition by drug plus 177Lu-lilotomab satetraxetan ([4]; 100 nM, time (day): 6) |
| --- | --- | --- | --- | --- | --- | --- | --- | --- | --- | --- | --- | --- | --- | --- | --- | --- | --- | --- | --- | --- | --- | --- | --- | --- | --- | --- | --- | --- | --- | --- | --- | --- |
| CC[C@@H]1C(=O)N(C)c2cnc(Nc3ccc(C(=O)N[C@H]4CC[C@H](N5CCN(CC6CC6)CC5)CC4)cc3OC)nc2N1C(C)C [BI6727 (Volasertib)] | 0.335 | 0.327 | 0.308 | 0.37 | 0.962 | 0.975 | 0.98 | 0.982 | 0.23 | 0.19 | 0.153 | 0.0282 | 0.943 | 0.962 | 0.969 | 0.971 | 0.255 | 0.307 | 0.34 | 0.465 | 0.917 | 0.946 | 0.965 | 0.977 | 0.631 | 0.702 | 0.726 | 0.726 | 0.939 | 0.964 | 0.975 | 0.981 |
| Cn1cc(C2=C(c3ccc(Cl)cc3Cl)C(=O)NC2=O)c2ccccc21 | -0.00858 | 0.00823 | 0.113 | -0.0764 | -0.0209 | -0.0468 | -0.0762 | -0.00785 | -0.0583 | -0.11 | -0.108 | -0.172 | -0.488 | -0.393 | -0.389 | -0.481 | -0.0696 | 0.00483 | 0.017 | -0.0529 | 0.0138 | 0.0592 | 0.059 | 0.146 | 0.449 | 0.533 | 0.546 | 0.555 | 0.465 | 0.512 | 0.502 | 0.492 |
| Cc1ccc(NC(=O)c2cccc(C(C)(C)C#N)c2)cc1Nc1ccc2ncn(C)c(=O)c2c1 | 0.0487 | 0.00122 | -0.0179 | -0.0294 | 0.157 | 0.159 | 0.087 | 0.137 | -0.0415 | -0.0437 | -0.0355 | -0.0473 | -0.346 | -0.245 | -0.279 | -0.339 | 0.00759 | 0.0624 | 0.11 | 0.17 | 0.173 | 0.189 | 0.164 | 0.263 | 0.556 | 0.622 | 0.643 | 0.651 | 0.432 | 0.547 | 0.564 | 0.563 |
| O=C1c2ccccc2-c2nc3nonc3nc21 | 0.122 | 0.0829 | -0.0474 | -0.0365 | 0.144 | 0.236 | 0.193 | 0.28 | -0.0244 | -0.0693 | -0.283 | -0.811 | -0.571 | -0.488 | -0.554 | -0.831 | 0.0325 | 0.0601 | 0.0603 | 0.0121 | 0.496 | 0.527 | 0.536 | 0.582 | 0.417 | 0.519 | 0.528 | 0.542 | 0.116 | 0.288 | 0.31 | 0.332 |
| Cc1cc(Nc2cc(N3CCN(C)CC3)nc(/C=C/c3ccccc3)n2)n[nH]1 | -0.0691 | -0.0558 | -0.0606 | -0.0133 | 0.102 | 0.0113 | 0.0189 | 0.221 | -0.27 | -0.286 | -0.318 | -0.447 | -0.354 | -0.347 | -0.369 | -0.539 | -0.149 | -0.0973 | -0.0755 | -0.0149 | 0.048 | 0.00467 | 0.0776 | 0.323 | 0.336 | 0.485 | 0.509 | 0.521 | 0.23 | 0.353 | 0.36 | 0.357 |
| COc1ncc(-c2ccc3nccc(-c4ccnnc4)c3c2)cc1NS(=O)(=O)c1ccc(F)cc1F | 0.726 | 0.786 | 0.81 | 0.821 | 0.87 | 0.935 | 0.961 | 0.972 | 0.856 | 0.892 | 0.918 | 0.933 | 0.898 | 0.925 | 0.943 | 0.953 | 0.744 | 0.769 | 0.769 | 0.768 | 0.908 | 0.958 | 0.976 | 0.982 | 0.897 | 0.937 | 0.952 | 0.961 | 0.937 | 0.963 | 0.97 | 0.975 |
| CC(=O)Nc1cccc(-n2c(=O)n(C3CC3)c(=O)c3c(Nc4ccc(I)cc4F)n(C)c(=O)c(C)c32)c1 | 0.103 | 0.0992 | 0.0497 | 0.109 | 0.311 | 0.328 | 0.215 | 0.243 | 0.0319 | 0.00936 | -0.0739 | -0.235 | 0.213 | 0.171 | 0.0872 | -0.0469 | 0.124 | 0.133 | 0.11 | 0.234 | 0.319 | 0.326 | 0.258 | 0.328 | 0.463 | 0.488 | 0.477 | 0.465 | 0.507 | 0.487 | 0.455 | 0.407 |

Source: the supplement of paper PMC6897291
